Data on 23 molecules can be found in PubChem BioAssay AID493194 (Broad Institute, 2011).

Each structure is given as a SMILES string. Measured potencies and affinities stand elsewhere. Inconclusive results are not listed. A number with no mark means an inactive call.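 The calls were made as follows: active = a valid curve of falling signal whose half-effect concentration is at most ten times the top tested dose; inconclusive = flat curve at 30 to 70% inhibition, or poor fit; inactive = signal rise, flat within 30%, or potency beyond limit.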

The target in the test is Scavenger receptor class B member 1 (Mus musculus) (UniProt Q61009). Nature of the test: inhibitors of SR-BI mediated HDL lipid uptake, dose response, ldlA[mSR-BI] cells, fluorescence, cherry pick (AID 493194).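 Also: CHO cells lacking LDL receptor and overexpressing mouse SR-BI; cellular uptake of fluorescently labeled HDL measured as cell fluorescence; 0% = median of neutral control wells and -100% = median of positive control wells.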 The conditions noted are these: CHO ldlA[mSR-BI] DiI-HDL uptake fluorescence, 3 h; series mostly up to 35 µM; activity change, negative = inhibition: at the top concentration.
Scavenger receptor class B member 1 (Mus musculus), sequence (Q61009 whole entry, looked up): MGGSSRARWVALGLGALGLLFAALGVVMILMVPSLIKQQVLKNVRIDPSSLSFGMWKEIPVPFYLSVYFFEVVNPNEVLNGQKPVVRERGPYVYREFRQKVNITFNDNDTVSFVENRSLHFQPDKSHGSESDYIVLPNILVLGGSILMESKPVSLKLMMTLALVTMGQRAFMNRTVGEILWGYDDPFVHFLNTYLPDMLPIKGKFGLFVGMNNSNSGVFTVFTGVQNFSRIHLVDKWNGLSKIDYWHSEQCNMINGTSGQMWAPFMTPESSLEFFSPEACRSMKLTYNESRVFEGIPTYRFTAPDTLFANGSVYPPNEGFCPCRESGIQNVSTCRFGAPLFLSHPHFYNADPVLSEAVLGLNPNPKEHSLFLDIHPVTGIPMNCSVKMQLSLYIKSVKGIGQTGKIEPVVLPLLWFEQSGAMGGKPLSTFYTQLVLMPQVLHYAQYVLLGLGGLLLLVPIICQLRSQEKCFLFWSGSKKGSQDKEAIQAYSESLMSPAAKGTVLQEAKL
Regarding `CC1Cc2ccccc2N1CC(=O)Nc1ccc(N2CCOCC2)cc1` (stereo not drawn), the “activity change, negative = inhibition” value was 33.9%. Regarding `C=CCN(CC=C)C(=O)COn1nnc2ccc(S(=O)(=O)N3CCOCC3)cc21`, the “activity change, negative = inhibition” value is -32.2%.

With `CC(C)(C)NC(=O)N1CCN(c2ncccc2C(F)(F)F)CC1`, the “activity change, negative = inhibition” value is -35.7%. Then `O=C(Nc1ccccc1)C1=C(O)CC(c2ccoc2)CC1=Nc1ccccc1` (stereo not drawn), with -26.7%. On to `O=C(OCCNc1ncc(C(F)(F)F)cc1Cl)c1ccc(S(=O)(=O)N2CCOCC2)cc1`, for which the “activity change, negative = inhibition” value is 6.42%. On to `COc1ccc(-c2nc(-c3ccc(O)cc3O)cs2)cc1OC`, for which the “activity change, negative = inhibition” value is -21.4%.

As to `Cc1cc2oc(=O)cc(CN3CCN(C/C=C/c4ccccc4)CC3)c2cc1O`, the “activity change, negative = inhibition” value was 24.4%. With `COc1ccc(N2CCN(C(=O)Cc3csc(NC(=O)Nc4ccccc4OC)n3)CC2)cc1`, the “activity change, negative = inhibition” value is -3.2%. Consider `CCOCCOC(=O)c1[nH]c2c(c1C)C(=O)CC(c1cccs1)C2` (stereo not drawn), for which the “activity change, negative = inhibition” value was -16.7%. For `CN1CCC2CC1c1cc(-c3ccc(C(F)(F)F)cc3)ccc12` (stereo not drawn), the “activity change, negative = inhibition” value was -2.48%. Then `Cc1ccc2nc3c(c(C(=O)OCC(=O)N(C)C4CCS(=O)(=O)C4)c2c1)CCCC3` (stereo not drawn), with 43.9%. Then `COc1cc(C(=S)N2CCCC2)ccc1OC(=O)c1ccc(Cl)cc1[N+](=O)[O-]`, with -29.2%. With `COc1cc(/C=C/C(=O)OCC(=O)c2ccc[nH]2)cc(OC)c1OC`, the “activity change, negative = inhibition” value was -21.2%. Turning to `CCCCC(=O)Nc1cccc(NC(=O)c2ccccc2Br)c1`, the “activity change, negative = inhibition” value is -29.1%.

Consider `COc1ccccc1CNC(=O)C1CCC(CNC(=O)[C@@H]2Cc3ccccc3CN2)CC1` (stereo partly drawn), for which the “activity change, negative = inhibition” value was -25.2%. Consider `COc1ccc(NC(=O)Nc2nnc(-c3ccccc3SCc3ccccc3)s2)cc1`, for which the “activity change, negative = inhibition” value is 56.2%. With `Cc1c(C(=O)Nc2ccc(Cl)cc2)c2ccccn2c1CCc1ccncc1`, the “activity change, negative = inhibition” value is -36.7%. For `Cc1ccc(-c2sc(-c3ccccc3)nc2CC(=O)Nc2ccccc2F)cc1`, the “activity change, negative = inhibition” value was -23.8%. The figure for `COc1ccc(CCNC(=O)c2ccc3c(c2)N(Cc2ccc(C)cc2)CCS3)cc1OC` is 4.2%; for `COc1cc(-c2nnn(Cc3ccccc3C)n2)cc(OC)c1OC` it is -31.9%. Turning to `COC(=O)c1cnc(Oc2ccc(NC(=O)NC(=O)c3c(OC)cccc3OC)cc2)cc1C(F)(F)F`, the “activity change, negative = inhibition” value was -25.2%. With `CN(C)S(=O)(=O)N1CCN(C(=O)N(c2ccccc2)c2ccccc2)CC1`, the “activity change, negative = inhibition” value was -4.43%. As for `COc1ccc(N(CC(=O)NC2CCCC2)C(=O)Cn2nnc(-c3ccc(C)cc3)n2)cc1`, the “activity change, negative = inhibition” value was 0.875%.
